Spn DPM-DC inh – blocks S. pneumoniae diphosphomevalonate decarboxylase | purified DPM-DC, PK/LDH coupled NADH fluorescence | calls only at 10 µM | 65,000 compounds, 0.49% hits | AID 556;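 active means the 320 compounds with the highest percent inhibition in the single-dose primary screen, excluding strongly autofluorescent ones, cut at about 32% in these data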;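 further: kinetic rate of NADH fluorescence loss reporting ADP formed by the decarboxylase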
NADH coupling – inhibition of NAD/NADH coupling enzymes, library profiling; 65,000 compounds, 0.02% hits; coupled PK/LDH NADH assays, four targets; IC50, µM (highest dose often 10 µM); AID 774;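 active means single-dose screening hits from any of four coupled enzyme assays that gave an IC50 when retested across doses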;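 further: the DPM-DC format reads NADH fluorescence rather than 340 nm absorbance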
Autofluor 339 – intrinsic fluorescence of library compounds, ex339/em460 – biochemical, MLSMR library, data from DPM-DC assay, artefact control, profiling panel; fluorescence fold increase at 10 µM; 65,000 compounds, 5.5% hits; compound autofluorescence, ex339/em460 nm, NADH buffer; stronger effect = higher value; 1 = no-compound wells, NADH background;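 active means at 10 µM, mean starting fluorescence two-fold or more over control wells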;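 further: signal is the first read of a kinetic run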
Spn PMK inh – S. pneumoniae PMK inhibition. purified PMK, PK/LDH-coupled NADH absorbance 340 nm. inhibition, % at 10 µM. 65,000 compounds, 0.49% hits. AID 539;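 active means top-ranked compounds by inhibition in the single 10 µM screen, taking a fixed number of the strongest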
Abs 340nm – absorbance at 340 nm; compound absorbance at 340 nm, fold over control; fold change at 10 µM; 65,000 tested, under 10 active; AID 708;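 active means at 10 µM dose, initial 340 nm absorbance at least 2 fold that of control wells; inactive means change under 2 fold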;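 further: initial absorbance extrapolated from kinetic A340 decline of NADH oxidation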
MK inhibit – blocks S. pneumoniae mevalonate kinase | purified MK, PK/LDH-coupled NADH absorbance 340 nm | inhibition, % at 10 µM | 65,000 compounds, 0.48% hits | AID 555;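 active means ranked among the strongest by inhibition in the single 10 µM screen, a fixed top-ranked set picked for dose follow-up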
Numbers stand for hits; ! = a repeat was not active. This is a sample that favours compounds with a hit; in the whole collection about 6.3% have one here.

How did CCOC(=O)c1c(-c2cccs2)csc1NC(=O)c1ccncc1 do in these assays?
NADH coupling: inactive; Autofluor 339: 2.2; Spn PMK inh: inactive; Abs 340nm: inactive; MK inhibit: inactive

Results for CCCCNC(=O)C1CCCN1C(=O)Nc1cccc(OC)c1 (stereo not given) ?
Spn DPM-DC inh: inactive; NADH coupling: inactive; Autofluor 339: inactive; Spn PMK inh: inactive; Abs 340nm: inactive; MK inhibit: inactive

How did Cc1ccc(-n2c(-c3ccncc3)nnc2-c2cccs2)cc1 do in these assays?
Spn DPM-DC inh: inactive; NADH coupling: inactive; Autofluor 339: inactive; Spn PMK inh: inactive; Abs 340nm: inactive; MK inhibit: inactive

What do the screens show for `COc1ccc(C(=O)CSc2nnc(-c3ccc(C)cc3)o2)cc1`?
Spn DPM-DC inh: inactive; NADH coupling: inactive; Autofluor 339: inactive; Spn PMK inh: inactive; Abs 340nm: inactive; MK inhibit: inactive

How did CCCC(=O)Nc1cc(OC)c(OC)cc1C(=O)O do in these assays?
Spn DPM-DC inh: inactive; NADH coupling: inactive; Autofluor 339: inactive; Spn PMK inh: inactive; Abs 340nm: inactive; MK inhibit: inactive

Results for Nc1ccc(-c2nc3c(Cl)c(N)ccc3[nH]2)cc1 ?
NADH coupling: inactive; Autofluor 339: 3.6; Spn PMK inh: inactive; Abs 340nm: inactive; MK inhibit: inactive

Results for CC(C)N=c1cc2n(-c3ccc(Cl)cc3)c3ccccc3nc-2cc1Nc1ccc(Cl)cc1 ?
Spn DPM-DC inh: active; NADH coupling: inactive; Autofluor 339: inactive; Spn PMK inh: inactive; Abs 340nm: inactive; MK inhibit: inactive

How did COc1c2ccoc2nc2c(OC)c(OCC(O)C(C)(C)O)ccc12 (stereo not given) do in these assays?
NADH coupling: inactive; Autofluor 339: 2.45; Spn PMK inh: inactive; Abs 340nm: inactive; MK inhibit: inactive

How did CCN(CC)c1ccc(NC(=O)CSc2nnc(N)s2)cc1C do in these assays?
Spn DPM-DC inh: inactive; NADH coupling: inactive; Autofluor 339: inactive; Spn PMK inh: inactive; Abs 340nm: inactive; MK inhibit: inactive

What do the screens show for `Cc1cc(Nc2ccc(F)c(Cl)c2)n2nc(C)nc2n1`?
Spn DPM-DC inh: inactive; NADH coupling: inactive; Autofluor 339: inactive; Spn PMK inh: inactive; Abs 340nm: inactive; MK inhibit: inactive

Results for Cn1c(C(=O)N2CCN(C(=O)c3ccco3)CC2)cc2c(=O)n3ccccc3nc21 ?
NADH coupling: inactive; Autofluor 339: 3.44; Spn PMK inh: inactive; Abs 340nm: inactive; MK inhibit: inactive

Results for COCCn1nnnc1C(c1ccc(Cl)cc1)N1CCSCC1 (stereo not given) ?
Spn DPM-DC inh: inactive; NADH coupling: inactive; Autofluor 339: inactive; Spn PMK inh: inactive; Abs 340nm: inactive; MK inhibit: inactive

What do the screens show for `CCOC(=O)c1[nH]c2cc(OC)c(OC)cc2c1NC(=O)CN1CCN(C)CC1`?
NADH coupling: inactive; Autofluor 339: 3.6; Spn PMK inh: inactive; Abs 340nm: inactive; MK inhibit: inactive

Results for Cc1ccccc1-n1c(SCc2c(C)noc2C)nnc1-c1c[nH]c2ccccc12 ?
Spn DPM-DC inh: inactive; NADH coupling: inactive; Autofluor 339: inactive; Spn PMK inh: inactive; Abs 340nm: inactive; MK inhibit: inactive

Results for COc1ccc(-c2ccc(-c3nnc(Cc4ccc(OC)c(OC)c4)o3)cc2)cc1 ?
Spn DPM-DC inh: inactive; NADH coupling: inactive; Autofluor 339: 2.6; Spn PMK inh: inactive; Abs 340nm: inactive; MK inhibit: inactive

What do the screens show for `CCC(=O)c1ccc(OCC(=O)Nc2nn3cnnc3s2)cc1`?
Spn DPM-DC inh: inactive; NADH coupling: inactive; Autofluor 339: inactive; Spn PMK inh: inactive; Abs 340nm: inactive; MK inhibit: inactive

How did COc1ccc2oc(C(=O)C3CC3)c(NC(=O)CCCN3C(=O)c4ccccc4C3=O)c2c1 do in these assays?
Spn DPM-DC inh: inactive; NADH coupling: inactive; Autofluor 339: inactive; Spn PMK inh: inactive; Abs 340nm: inactive; MK inhibit: inactive

Results for CCCN1c2cccc3cccc(c23)S1(=O)=O ?
NADH coupling: inactive; Autofluor 339: 2.2; Spn PMK inh: inactive; Abs 340nm: inactive; MK inhibit: inactive

Results for c1ccc2c(c1)NC(c1ccncc1)n1c-2nc2ccccc21 (stereo not given) ?
Spn DPM-DC inh: inactive; NADH coupling: inactive; Autofluor 339: inactive; Spn PMK inh: inactive; Abs 340nm: inactive; MK inhibit: inactive

What do the screens show for `COc1ccc2cc3cc(C(=O)NCCN4CCN(Cc5ccccc5)CC4)oc3nc2c1`?
NADH coupling: inactive; Autofluor 339: 5.16; Spn PMK inh: inactive; Abs 340nm: inactive; MK inhibit: inactive

How did Cn1nnnc1SCc1cn2cccnc2n1 do in these assays?
NADH coupling: inactive; Autofluor 339: 3.28; Spn PMK inh: inactive; Abs 340nm: inactive; MK inhibit: inactive

How did O=C(COc1cnc2ccccc2n1)NCCC1=CCCCC1 do in these assays?
Spn DPM-DC inh: active; NADH coupling: inactive; Autofluor 339: inactive; Spn PMK inh: inactive; Abs 340nm: inactive; MK inhibit: inactive

Results for COc1ccc(N2CC(C(=O)NCCCN3CCOCC3)CC2=O)cc1 (stereo not given) ?
Spn DPM-DC inh: inactive; NADH coupling: inactive; Autofluor 339: inactive; Spn PMK inh: inactive; Abs 340nm: inactive; MK inhibit: 51

Results for O=C(Cc1c(F)cccc1Cl)N1CCCC1 ?
Spn DPM-DC inh: inactive; NADH coupling: inactive; Autofluor 339: inactive; Spn PMK inh: inactive; Abs 340nm: inactive; MK inhibit: inactive

Results for CNc1oc(-c2cccc3ccccc23)nc1C#N ?
NADH coupling: inactive; Autofluor 339: 3.7; Spn PMK inh: inactive; Abs 340nm: inactive; MK inhibit: inactive

What do the screens show for `COc1ccc2[nH]c(=O)c(CN(CC3CCCO3)C(=O)Nc3ccc(F)cc3)cc2c1` (stereo not given)?
Spn DPM-DC inh: inactive; NADH coupling: inactive; Autofluor 339: 2.33; Spn PMK inh: inactive; Abs 340nm: inactive; MK inhibit: inactive

How did COc1ccc2c(c1OC)C(=O)OC2C1c2c(cc3c(c2OC)OCO3)CCN1C (stereo not given) do in these assays?
Spn DPM-DC inh: inactive; NADH coupling: inactive; Autofluor 339: inactive; Spn PMK inh: 26!; Abs 340nm: inactive; MK inhibit: inactive

What do the screens show for `Cc1ccc(C)c(/C(O)=C2\C(=O)C(=O)N(Cc3cccnc3)C2c2cccnc2)c1` (stereo not given)?
Spn DPM-DC inh: inactive; NADH coupling: inactive; Autofluor 339: inactive; Spn PMK inh: inactive; Abs 340nm: inactive; MK inhibit: inactive

Results for CC(C)CCNC(=O)C(c1cccs1)N(CC1CCCO1)C(=O)Cn1nnc2ccccc21 (stereo not given) ?
Spn DPM-DC inh: inactive; NADH coupling: inactive; Autofluor 339: inactive; Spn PMK inh: inactive; Abs 340nm: inactive; MK inhibit: inactive

What do the screens show for `CC(NC(=O)Nc1ccccc1O)(C(F)(F)F)C(F)(F)F`?
Spn DPM-DC inh: inactive; NADH coupling: inactive; Autofluor 339: 2.58; Spn PMK inh: inactive; Abs 340nm: inactive; MK inhibit: inactive

What do the screens show for `O=C(Nc1ccc2oc(-c3ccccc3)nc2c1)c1cccnc1`?
Spn DPM-DC inh: inactive; NADH coupling: inactive; Autofluor 339: inactive; Spn PMK inh: inactive; Abs 340nm: inactive; MK inhibit: inactive

Source: PubChem BioAssay (SRMLSC)
